Experiment [1] addresses T1, CDK3/cyclin E (Homo sapiens) (UniProt P24864+O96020+Q00526). Particulars: at 10 µM.
In experiment [2] the target is T2, Cyclin-dependent kinase 5/CDK5 activator 1 (Homo sapiens) (UniProt Q00535+Q15078). Particulars: at 1 µM.
Experiment [3] has as its target T2, Cyclin-dependent kinase 5/CDK5 activator 1 (Homo sapiens). Particulars: at 10 µM.
For experiment [4] the target is unchanged. Particulars: at 1 µM. This is another data set of the same source.
For experiment [5] the target is unchanged. Particulars: at 10 µM. The source holds these as a separate data set.
In experiment [6] the target is T3, CDK6/cyclin D3 (Homo sapiens) (UniProt P30281+Q00534). Particulars: at 1 µM.
The target of experiment [7] is T3, CDK6/cyclin D3 (Homo sapiens). Particulars: at 10 µM.
Experiment [8] deals with T4, Cyclin-dependent kinase 7/ cyclin H (Homo sapiens) (UniProt P51946+P50613). Particulars: at 1 µM.
The target of experiment [9] is T4, Cyclin-dependent kinase 7/ cyclin H (Homo sapiens). Particulars: at 10 µM.
Experiment [10] has as its target T5, CDK9/cyclin T1 (Homo sapiens) (UniProt O60563+P50750). Particulars: at 1 µM.
Experiment [11] has as its target T5, CDK9/cyclin T1 (Homo sapiens). Particulars: at 10 µM.
Experiment [12] has as its target T6, Serine/threonine-protein kinase Chk1 (Homo sapiens) (UniProt O14757).
T6 sequence (whole entry): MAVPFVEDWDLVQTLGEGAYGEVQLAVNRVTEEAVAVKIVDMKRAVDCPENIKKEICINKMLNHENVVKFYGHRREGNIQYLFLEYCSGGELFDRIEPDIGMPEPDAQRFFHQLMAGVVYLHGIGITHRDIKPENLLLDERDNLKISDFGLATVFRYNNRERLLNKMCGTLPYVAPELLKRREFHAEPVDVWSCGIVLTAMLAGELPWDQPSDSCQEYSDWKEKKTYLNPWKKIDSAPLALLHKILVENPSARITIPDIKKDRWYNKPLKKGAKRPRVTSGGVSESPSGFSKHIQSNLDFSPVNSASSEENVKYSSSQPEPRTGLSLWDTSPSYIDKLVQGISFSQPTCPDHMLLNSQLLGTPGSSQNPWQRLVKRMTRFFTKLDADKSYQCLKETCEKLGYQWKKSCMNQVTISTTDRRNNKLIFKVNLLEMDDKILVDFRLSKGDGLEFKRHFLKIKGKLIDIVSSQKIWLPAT
Particulars: at 1 µM.

Experiment [13] addresses T6, Serine/threonine-protein kinase Chk1 (Homo sapiens). Particulars: at 10 µM.
The target of experiment [14] is Casein kinase I isoform gamma-1 (Homo sapiens) (UniProt Q9HCP0). Particulars: at 10 µM.
Experiment [15] concerns the target Casein kinase I isoform delta (Homo sapiens) (UniProt P48730). Particulars: at 1 µM.
For experiment [16] the target is unchanged. Particulars: at 10 µM.
For experiment [17], the target named is Serine/threonine-protein kinase Chk2 (Homo sapiens) (UniProt O96017). Particulars: at 1 µM.
The target is the same in experiment [18]. Particulars: at 10 µM.
Experiment [19] has as its target Casein kinase I isoform gamma-1 (Homo sapiens) (UniProt Q9HCP0). Particulars: at 1 µM.
Experiment [20] concerns the target T1, CDK3/cyclin E (Homo sapiens). Particulars: at 1 µM.

Molecules are shown by their SMILES.

Results on ten compounds are retold here after ChEMBL document CHEMBL2218924, “A broad activity screen in support of a chemogenomic map for kinase signalling research and drug discovery” (Biochem J, 2013).

Casein kinase I isoform delta (Homo sapiens), sequence (P48730 whole entry, looked up, canonical isoform): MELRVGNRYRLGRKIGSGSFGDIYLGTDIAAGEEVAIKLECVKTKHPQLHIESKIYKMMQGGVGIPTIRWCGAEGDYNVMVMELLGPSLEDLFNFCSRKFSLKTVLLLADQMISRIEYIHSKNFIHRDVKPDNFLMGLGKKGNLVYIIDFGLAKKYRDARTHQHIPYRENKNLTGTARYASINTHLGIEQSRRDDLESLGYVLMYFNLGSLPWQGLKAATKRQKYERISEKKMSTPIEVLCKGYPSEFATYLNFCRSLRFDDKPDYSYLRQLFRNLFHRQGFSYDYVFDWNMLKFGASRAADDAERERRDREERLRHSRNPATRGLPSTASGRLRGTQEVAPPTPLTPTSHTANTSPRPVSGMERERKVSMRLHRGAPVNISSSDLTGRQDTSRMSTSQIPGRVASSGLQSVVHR
T1 sequence (O96020 whole entry, looked up): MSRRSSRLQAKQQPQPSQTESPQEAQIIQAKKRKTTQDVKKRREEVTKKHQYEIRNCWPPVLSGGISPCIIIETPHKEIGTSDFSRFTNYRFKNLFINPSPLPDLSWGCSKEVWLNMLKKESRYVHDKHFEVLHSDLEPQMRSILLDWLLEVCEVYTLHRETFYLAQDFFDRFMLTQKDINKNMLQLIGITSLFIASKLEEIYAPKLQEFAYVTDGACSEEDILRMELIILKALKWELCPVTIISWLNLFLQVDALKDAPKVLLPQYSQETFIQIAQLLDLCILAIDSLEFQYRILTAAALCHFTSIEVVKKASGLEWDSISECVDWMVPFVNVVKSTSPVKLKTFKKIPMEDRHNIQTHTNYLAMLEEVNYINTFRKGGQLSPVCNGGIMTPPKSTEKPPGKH
T1 sequence (P24864 whole entry, looked up): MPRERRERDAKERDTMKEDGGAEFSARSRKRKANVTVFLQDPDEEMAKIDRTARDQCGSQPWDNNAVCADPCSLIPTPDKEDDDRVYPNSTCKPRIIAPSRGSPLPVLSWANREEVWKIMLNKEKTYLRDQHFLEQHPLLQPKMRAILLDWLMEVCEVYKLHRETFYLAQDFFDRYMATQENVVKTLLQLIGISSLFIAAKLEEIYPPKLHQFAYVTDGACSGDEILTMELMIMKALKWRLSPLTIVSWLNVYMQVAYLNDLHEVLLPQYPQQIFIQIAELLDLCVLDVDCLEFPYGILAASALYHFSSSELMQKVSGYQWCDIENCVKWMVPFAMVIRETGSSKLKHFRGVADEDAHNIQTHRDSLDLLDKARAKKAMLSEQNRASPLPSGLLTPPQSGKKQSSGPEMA
T1 sequence (Q00526 whole entry, looked up): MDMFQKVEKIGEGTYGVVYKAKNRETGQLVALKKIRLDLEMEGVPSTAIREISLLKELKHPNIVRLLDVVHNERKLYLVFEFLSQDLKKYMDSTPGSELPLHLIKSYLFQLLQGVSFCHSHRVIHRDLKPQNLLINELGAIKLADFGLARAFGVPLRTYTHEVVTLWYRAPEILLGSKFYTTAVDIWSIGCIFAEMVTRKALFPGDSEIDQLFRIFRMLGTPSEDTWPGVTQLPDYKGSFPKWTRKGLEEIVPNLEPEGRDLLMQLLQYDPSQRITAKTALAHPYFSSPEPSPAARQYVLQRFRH
Casein kinase I isoform gamma-1 (Homo sapiens), sequence (Q9HCP0 whole entry, looked up, canonical isoform): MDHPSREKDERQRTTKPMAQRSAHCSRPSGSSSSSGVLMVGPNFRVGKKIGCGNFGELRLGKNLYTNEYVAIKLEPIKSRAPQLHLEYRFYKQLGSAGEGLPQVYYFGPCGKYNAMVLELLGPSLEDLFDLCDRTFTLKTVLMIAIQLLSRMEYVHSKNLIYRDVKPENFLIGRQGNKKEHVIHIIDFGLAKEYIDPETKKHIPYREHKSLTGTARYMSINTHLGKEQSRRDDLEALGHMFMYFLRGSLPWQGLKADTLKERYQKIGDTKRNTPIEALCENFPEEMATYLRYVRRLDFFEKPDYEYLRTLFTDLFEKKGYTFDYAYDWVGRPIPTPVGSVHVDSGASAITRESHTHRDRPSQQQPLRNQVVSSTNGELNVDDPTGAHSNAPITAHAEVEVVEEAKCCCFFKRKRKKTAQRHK
T2 sequence (Q00535 whole entry): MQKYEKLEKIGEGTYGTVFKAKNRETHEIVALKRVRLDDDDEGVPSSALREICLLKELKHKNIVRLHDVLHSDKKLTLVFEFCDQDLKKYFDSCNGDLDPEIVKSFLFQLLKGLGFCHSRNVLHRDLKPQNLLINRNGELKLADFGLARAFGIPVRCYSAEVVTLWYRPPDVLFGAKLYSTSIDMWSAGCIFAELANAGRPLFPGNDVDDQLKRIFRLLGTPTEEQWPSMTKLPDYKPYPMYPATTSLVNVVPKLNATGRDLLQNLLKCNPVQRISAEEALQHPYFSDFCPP
T2 sequence (Q15078 99-307 partner limits assumed): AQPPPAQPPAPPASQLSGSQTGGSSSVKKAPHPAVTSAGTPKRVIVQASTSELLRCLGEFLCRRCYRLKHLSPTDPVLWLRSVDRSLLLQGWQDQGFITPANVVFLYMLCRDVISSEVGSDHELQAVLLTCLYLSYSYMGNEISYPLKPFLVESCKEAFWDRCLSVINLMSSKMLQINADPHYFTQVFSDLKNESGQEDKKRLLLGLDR
Serine/threonine-protein kinase Chk2 (Homo sapiens), sequence (O96017 whole entry): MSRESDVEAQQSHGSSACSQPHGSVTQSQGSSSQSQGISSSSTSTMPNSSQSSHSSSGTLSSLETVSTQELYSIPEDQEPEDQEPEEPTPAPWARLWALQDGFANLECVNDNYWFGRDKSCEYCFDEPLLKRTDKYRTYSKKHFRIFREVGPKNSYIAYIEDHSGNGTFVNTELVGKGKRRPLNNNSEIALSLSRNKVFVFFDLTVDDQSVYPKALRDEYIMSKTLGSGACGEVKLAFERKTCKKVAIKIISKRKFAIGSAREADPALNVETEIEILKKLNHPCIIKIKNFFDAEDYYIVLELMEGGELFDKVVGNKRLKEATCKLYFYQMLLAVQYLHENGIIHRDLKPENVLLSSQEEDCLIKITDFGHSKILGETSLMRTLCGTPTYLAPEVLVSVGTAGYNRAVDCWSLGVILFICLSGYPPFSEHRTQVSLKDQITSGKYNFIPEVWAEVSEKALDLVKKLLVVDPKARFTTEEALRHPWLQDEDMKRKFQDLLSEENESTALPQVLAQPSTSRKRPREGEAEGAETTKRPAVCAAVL

As for `c1cc(-c2cnn3cc(-c4ccc(OCCN5CCCCC5)cc4)cnc23)ccn1`, the residual activity in experiment [1] was 41%; in experiment [2], 55%; in experiment [3] it was 10%; in experiment [4], 73%; in [5] it was 19%; in experiment [6] it was 68%. Besides, the residual activity worked out at 11% in experiment [7]; 50% in [8]; 9% in experiment [9]; 35% in [10]; 5% in [11]; 101% in experiment [12]. Further, the residual activity came to 87% in experiment [13], 63% in experiment [14], 21% in experiment [15] and 3% in experiment [16].

On to `COc1cc2nccc(Oc3ccc(NC(=O)Nc4cc(C)on4)c(Cl)c3)c2cc1OC`, for which, in experiment [10], the residual activity is 76%.

Turning to `N/C(=N\[N+](=O)[O-])N/N=C\c1ccc(-c2cccc([N+](=O)[O-])c2)o1`, the residual activity in experiment [1] was found to be 81%; in experiment [3], 86%; in [17], 91%; in [18], 75%; in experiment [19], 88%; in [14] it was 82%. Besides, the residual activity in experiment [15] is 80%; in experiment [16], 76%.

For the compound `COc1ccc2c(c1)/C(=C/c1cnc[nH]1)C(=O)N2`, the residual activity in experiment [2] was 0%; in experiment [3], 0%; in [4], 0%; in [5], 0%; in experiment [8] it was 67%; in [9], 18%. The residual activity in [10] amounted to 32%; in [11], 7%; in [12], 77%; in experiment [13] it was 30%; in [17] it was 67%; in experiment [18], 25%. For the same compound, the results for the residual activity in experiment [14], in experiment [15] and in experiment [16] were 67%, 81% and 37%, respectively.

With `CC(C)[C@H](CO)Nc1nc(Nc2cccc(Cl)c2)c2ncn(C(C)C)c2n1`, the residual activity was found to be 14% in experiment [20]; 3% in experiment [1]; 0% in experiment [2]; 0% in experiment [3]; 1% in [4]; 0% in experiment [5]. The residual activity was determined as 98% in experiment [6]; 44% in experiment [7]; 17% in experiment [8]; 1% in experiment [9]; 23% in [10]; 5% in [11]. Moreover, the residual activity in experiment [12] was determined as 99%; in experiment [13] it was 86%; in experiment [17], 96%; in experiment [18] it was 38%; in experiment [19], 10%; in experiment [14], 1%. The figures for the residual activity in experiment [15] and in experiment [16] were 74% and 23%, respectively.

On to `O=C1NC(=O)c2c1c1c3ccccc3n3c1c1c2c2ccccc2n1C1CCC3O1`, for which the residual activity came out at 46% in [20]; 41% in experiment [1]; 73% in experiment [2]; 86% in experiment [3]; 75% in experiment [4]; 65% in [5]. Besides, the residual activity in [6] worked out at 95%; in experiment [7], 76%; in experiment [10] it was 71%; in experiment [11], 66%; in experiment [12], 25%; in experiment [13], 20%. The residual activity in experiment [17] was 26%; in [18], 24%; in experiment [15], 75%; in experiment [16], 75%.

Take `O=c1[nH]c2ccccc2n1C1CCN(Cc2ccc(-c3nc4cc5[nH]cnc5cc4nc3-c3ccccc3)cc2)CC1`: the residual activity in experiment [20] is 105%; in experiment [1] it was 82%; in experiment [2] it was 95%; in experiment [3], 77%; in experiment [4], 100%; in experiment [5] it was 104%. In addition, the residual activity in [6] worked out at 105%; in experiment [7], 103%; in [8] it was 98%; in experiment [9] it was 85%; in experiment [10], 104%; in experiment [11] it was 105%. Besides, the residual activity in [12] turned out to be 102%; in experiment [13], 88%; in experiment [17], 95%; in experiment [18], 87%; in [19], 90%; in experiment [14] it was 62%. Moreover, the values for the residual activity in [15] and in [16] were 84% and 53%, respectively.

Regarding `COc1cc(OC)c(/C=C2\C(=O)Nc3ccccc32)c(OC)c1`, the residual activity in experiment [20] is 84%; in experiment [1], 78%; in [2], 88%; in [3] it was 85%; in experiment [4], 99%; in experiment [5] it was 77%. In addition, the residual activity stood at 90% in experiment [6]; 77% in experiment [7]; 90% in experiment [8]; 84% in [9]; 94% in experiment [10]; 48% in experiment [11]. Besides, the residual activity in experiment [12] stood at 88%; in experiment [13], 81%; in [17], 89%; in [18] it was 78%; in [19], 101%; in experiment [14], 70%. The residual activity is 37% in experiment [15] and 6% in [16].

In the case of `CCc1nc(-c2ccc(OC)cc2)[nH]c1-c1ccncc1`, the residual activity in experiment [20] is 102%; in experiment [2] it was 101%; in experiment [4], 109%; in experiment [15], 74%; in experiment [16], 37%.

Consider `COC(=O)[C@@]1(O)C[C@H]2O[C@]1(C)n1c3ccccc3c3c4c(c5c6ccccc6n2c5c31)C(=O)NC4`, for which the residual activity in experiment [20] came out at 27%; in experiment [1], 2%; in experiment [2], 4%; in experiment [3] it was 1%; in experiment [4], 3%; in experiment [5], 1%. In addition, the residual activity in experiment [6] came out at 15%; in experiment [7], 4%; in [8], 55%; in experiment [9], 16%; in experiment [10] it was 10%; in [11], 2%. For the same compound, the residual activity in [12] was 1%; in experiment [13] it was -1%; in experiment [17], 3%; in experiment [18], 1%; in experiment [19], 93%; in experiment [14], 57%. Besides, the figures for the residual activity in experiment [15] and in experiment [16] were 79% and 37%, respectively.
